# Screening results: PubChem, National Center for Advancing Translational Sciences (NCATS)
# aSyn rescue: alpha-synuclein toxicity inhibition in yeast; Potency, µM (series often up to 46.1 µM), without a hit: top-dose growth rescue (activation), most hits filed as activators; Yeast expressing alpha-synuclein, growth rescue, BacTiter-Glo, 24 h; actives 0.14% (n = 370,000); AID 652106; also: % of control where 0% means no effect; nearly all actives have a fitted effect of over 65% in size
#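 Galactose-induced alpha-syn yeast (OD600=0.02, raffinose-pregrown) + pinned cpd, 24 hr, 30 deg C; growth by BacTiter-Glo luminescence. Growth restoration scores as activation.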
# Rango-impB inh: inhibitors of Rango-importin beta complex formation. Potency, µM (doses to about 92.2 µM), for the others: at the highest dose inhibition of complex formation. Rango CFP/YFP FRET sensor + importin beta, 45 min. actives 0.031% (n = 340,000). AID 540263; calls by dose curve;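 also: 0% = DMSO wells and 100% = buffer wells lacking importin beta; nearly all actives have a fitted effect of over 15% in size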
#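 Inhibition scored from the CFP 486 nm/YFP 530 nm FRET ratio 45 min after adding 0.125 microM importin beta to 50 nM Rango biosensor preincubated 5 min with compound (room temperature, PBS with DTT, Tween-20, BSA). No-importin wells as positive control.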
# Rango dissoc inh: prevents RanGTP from dissociating the Rango-importin beta complex; O95149+P62826; Biochemical FRET Rango-importin beta, RanGTP-induced dissociation; Potency, µM (top dose mostly 46.1 µM), for the others: top-dose activity change, negative = inhibition; actives 0.071% (n = 340,000); AID 540253; calls by dose curve; also: % of control where 0% means no effect; nearly all actives have a fitted effect of over 45% in size
#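 Compounds preincubate 5 min with complex of recombinant Rango and importin beta in PBS with 1 mM DTT. Ran (0.6 uM) loaded with 2 mM GTP plus 0.2 uM RCC1 starts dissociation; FRET is recorded 45 min later.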
# TDP-43 yeast inh: TDP-43 toxicity inhibition in yeast. TDP-43 expressing yeast growth rescue, BacTiter-Glo, 24 h. Potency, µM (series often up to 46.1 µM), for inactives: top-dose growth rescue (activation), actives largely listed as activators. actives 1.8% (n = 410,000); also: % of control where 0% means no effect; nearly all actives have a fitted effect of over 50% in size
#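 Yeast cells expressing TDP-43 under galactose induction are exposed to compounds for 24 hr at 30 deg C. BacTiter-Glo luminescence measures growth, so protective compounds score as activators.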
# S-ASM inh: blocks human secretory acid sphingomyelinase; placental ASM, HMU-PC fluorogenic substrate, 60 min; actives 0.006% (n = 340,000); P17405; Potency, µM (doses to about 57.5 µM), for inactives: at the highest dose activity change, negative = inhibition, actives largely listed as inhibitors
# Target sequence (P17405 47-631 limits assumed): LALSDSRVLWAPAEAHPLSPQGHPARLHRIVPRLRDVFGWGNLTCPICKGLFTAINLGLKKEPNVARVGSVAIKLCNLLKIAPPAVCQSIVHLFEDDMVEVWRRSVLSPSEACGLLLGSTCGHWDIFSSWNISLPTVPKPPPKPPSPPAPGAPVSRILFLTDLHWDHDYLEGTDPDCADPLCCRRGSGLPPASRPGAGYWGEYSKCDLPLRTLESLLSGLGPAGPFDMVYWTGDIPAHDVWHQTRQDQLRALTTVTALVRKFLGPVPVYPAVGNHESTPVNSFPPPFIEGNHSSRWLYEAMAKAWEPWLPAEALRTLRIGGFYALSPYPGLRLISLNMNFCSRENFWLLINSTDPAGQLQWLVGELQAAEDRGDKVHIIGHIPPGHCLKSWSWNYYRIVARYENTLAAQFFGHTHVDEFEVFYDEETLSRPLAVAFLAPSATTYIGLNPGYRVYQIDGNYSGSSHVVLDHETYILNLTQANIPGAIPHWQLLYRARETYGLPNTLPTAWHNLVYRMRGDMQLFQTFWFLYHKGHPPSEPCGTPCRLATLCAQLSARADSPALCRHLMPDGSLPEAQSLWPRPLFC
#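 HMU-PC0 cleavage (9 uM final) by human placental ASM, 60 min at 37 °C following 10 min compound exposure at RT; stopped at pH 10, fluorescence Ex 386/Em 447 nm.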
# Abeta yeast res: restores growth of yeast expressing A-beta42 peptide. Potency, µM (titrated, usually from 46.1 µM), actives largely listed as activators. yeast expressing A-beta42, growth rescue, OD600, 48 h; response scale: 0% DMSO, 100% iron-clioquinol control. actives 0.063% (n = 410,000); also: nearly all actives have a fitted effect of over 55% in size
#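 Yeast A-beta toxicity model in growth medium with pinned compounds, 48 h at 30 C; growth read as absorbance at 600 nm. Normalized to FeCl3/clioquinol equimolar mix (positive) and DMSO (negative).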
# * marks the source's active call; other numbers are inactive results; i = inactive; ? = inconclusive; / = not tested or not shown; [ ] = another dose, or the depositor's remark. Compounds with a hit are over-represented: about 2% of the library has one in this group of screens. Unless noted, calls follow the shape of the dose curve; as a rule, active = well fitted curve in the direction sought with a large enough effect; inconclusive = small, poorly fitted or top-dose-only effect, or another doubt; inactive = no such curve, though single readings can be large; an effect the other way counts as inactive or inconclusive. Potency is read from the fitted curve at half-maximal effect.
SMILES,aSyn rescue,Rango-impB inh,Rango dissoc inh,TDP-43 yeast inh,S-ASM inh,Abeta yeast res
Clc1cccc2sc(N3CCCC3)nc12,2%,-1%,3%,13µM*,-3%,i
COc1cccc(CNC(=O)CCSCc2ccccc2F)c1,6%,1%,-3%,14µM*,0%,i
O=C(/C=C/c1cccs1)Nc1cccc(NC(=O)/C=C/c2cccs2)n1,-8%,?,-14%,7.9µM*,-8%,i
Cc1ccc(C(=O)Nc2cccc(-c3nc4ncccc4o3)c2)cc1,-3%,4%,-4%,?,-2%,i
CCOc1cc(S(=O)(=O)NC2CCCC2)ccc1Cl,0%,5%,4%,20µM*,-2%,i
COC(=O)c1ccccc1NC(=O)CCC(=O)N1CCSc2ccccc21,3%,1%,6%,0%,4%,i
COc1ccc(NC(=O)C(C2CC2)n2c(=O)c(-c3ccccc3)nc3ccccc32)cc1 (stereo not given),12%,/,/,20µM*,/,i
COC(=O)c1ccc2c(c1)N(Cc1cc(C)ccc1C)C(=O)c1ccccc1S2,4%,/,/,0%,/,i
COc1ccc(/C=C2/C(=O)OCc3cc(OC)c(OC)cc32)cc1,4%,0%,23%,20µM*,-10%,i
CCc1cccc(CC)c1NC(=S)Nc1ccccc1,-3%,-1%,5%,-25%[0.397 µM],2%,14µM*
CC(C)Oc1ccc(C(=O)NCC(c2ccc(N(C)C)cc2)N2CCCC2)cc1 (stereo not given),/,/,/,20%,/,i
O=C(Nc1cccc(C(F)(F)F)c1)c1sc(Cl)nc1C(F)(F)F,-23%,1%,-5%,13µM*,-11%,10µM*
CCN(CC)C(=O)Cn1ncc2c1-c1ccccc1OC2,-1%,-1%,-2%,4%,9%,i
Cc1cc(Oc2ccccc2)nc(C#N)n1,-5%,/,/,/,/,/
CCOC(=O)CCCc1ccc(/C(C)=N/NC(=S)NC)cc1,6%,2%,25%,27%,-3%,?
O=C(Nc1ccc([N+](=O)[O-])cc1)C1COc2ccccc2O1 (stereo not given),2%,5%,7%,?,-2%,8.9µM*
CCOC(=O)n1c(=O)oc2ccc(Cl)cc21,1%,2%,0%,10µM*,8%,i
O=C(/C=C/c1cccc(Cl)c1)Nn1c(-c2cccs2)nc2ccccc2c1=O,-30%,-1%,-9%,10µM*,-17%,i
S=C1N(c2ccccc2)C(c2ccc(Br)cc2)N2CCCN12 (stereo not given),20%,1%,15%,13µM*,-14%,i
CC1CCN(c2ncnc3c2cnn3-c2ccccc2)CC1,7%,7%,-12%,?,-5%,i
Cc1cccc(-c2nc(CCNC(=O)c3ccco3)cs2)c1,-8%,/,/,?,/,i
Cc1ccc(CCNC(=O)c2sc3nc4n(c(=O)c3c2C)CCCC4)cc1,/,/,/,16µM*,/,i
CCSc1nc2ccccc2c(=O)n1CCc1ccc(OC)c(OC)c1,?,3%,-2%,18µM*,-8%,i
Cc1ccc(-c2csc(NC(=O)CSC3=NCCS3)n2)cc1,/,-1%,2%,7.1µM*,-11%,i
Cn1c2nc3ccccc3c-2nc2ccccc21,16µM*,/,/,20%,/,i
SMILES,aSyn rescue,Rango-impB inh,Rango dissoc inh,TDP-43 yeast inh,S-ASM inh,Abeta yeast res
Cc1ccc(Nc2nc(CSc3nnc(-c4ccc(F)cc4)n3C)cs2)cc1,-18%,-2%,9%,18µM*,-1%,i
CC(C)(C)c1cc(NCc2ccccn2)n2ncc(-c3ccc(Cl)cc3)c2n1,12%,1%,0%,22µM*,85%,i
COc1ccc(Nc2ncnc3c2nc2n3CCCCC2)cc1,/,/,/,?,/,i
CCc1sc(C(=O)Nc2nc(-c3ccccn3)cs2)cc1C,4.5µM*,1%,-2%,?,-3%,i
O=C(O)c1ccc(COc2ccc([N+](=O)[O-])cc2Cl)cc1,0%,/,/,14%,/,i
COc1ccc(-c2[nH]c(-c3ccc4c(c3)OCO4)nc2-c2ccccc2)cc1,-18%,-2%,0%,16µM*,?,i
COC(=O)c1ccccc1NC(=O)CCC(=O)N1CC(C)Sc2ccccc21 (stereo not given),/,/,/,18µM*,/,i
CCc1nn2c(=O)cc(COC(=O)c3ccccc3)nc2s1,/,/,/,11%,/,i
CC(=O)NC(C)(c1ccccc1)c1nc(-c2cncnc2)cs1 (stereo not given),-31%,/,/,5%,/,i
CCCCc1ccc(NC(=O)N[C@@H](C)C(=O)O)cc1,-8%,0%,-2%,1%,5%,i
Cc1cccc(-c2nnc(C3CCN(S(=O)(=O)c4cccc(Cl)c4)CC3)o2)c1,/,/,/,16µM*,/,i
CCCSc1nc2c(c(=O)n1CC)SC(C)C2 (stereo not given),-10%,2%,-15%,22µM*,-7%,i
Cc1ccc(Cl)cc1Nc1nc2ccccc2c2nncn12,/,/,/,?,/,i
Cc1cc(-n2c(C)cc(C(=O)CCl)c2C)no1,-7%,-1%,16%,3.5µM*,3%,i
COc1ccc(-c2nc3n(c(=O)c2C#N)CCCS3)cc1,5%,1%,5%,16µM*,0%,?
Cc1cccc(OCC(=O)Nc2nonc2-c2ccc(Br)cc2)c1C,/,/,/,21%,/,i
CCc1ccccc1NC(=O)CN1C(=O)COc2ccc(S(=O)(=O)Nc3ccccc3)cc21,/,/,/,16%,/,i
Cc1ccsc1CN(C(=O)c1oc2cc(Br)ccc2c1C)C1CCS(=O)(=O)C1 (stereo not given),/,/,/,24%,/,i
Cc1nn(CCCC(=O)NCc2ccccc2)c(=O)c2cc3sccc3n12,/,/,/,15%,/,i
CC1CC(C)CN(C(=O)/C=C/c2ccc([N+](=O)[O-])s2)C1 (stereo not given),1%,-3%,-27%,22µM*,-4%,i
CCc1nc(-c2ccccc2O)n(-c2ccccc2)n1,-9%,5%,-15%,14µM*,1%,i
O=C(NCc1cccc(Cl)c1)c1ccc(-n2ccnc2)c2ccoc12,19%,/,/,-2%,/,i
CC1=CCC2C(=O)N(c3cccc(C(=O)Nc4ccc(Cl)cc4)c3)C(=O)C2C1 (stereo not given),27%,-1%,0%,?,?,14µM*
CCOc1ccccc1C(=O)NC(C(=O)OCC(=O)Nc1nnc(-c2ccccc2)o1)C(C)C (stereo not given),?,2%,-31%,?,-4%,i
O=S(=O)(c1ccc(Cl)cc1)N1CCCCCC1,2%,-6%,-1%,24%,-5%,i
